Normalised indicator fluorescence data for 9 compounds are collected here from the supplement of paper PMC11865577.

For this assay, the system named is SARS-CoV-2 low-rank motif (SARS-low). The assay can be described thus: normalised indicator fluorescence (fraction of RNA + indicator signal without compound); higher = less displacement of indicator (weaker competition). The following applies: compound concentration: 5 uM, 30 min. A digest of the protocol:
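In 96-well plates, RNA was combined with a TO-PRO-1 or TO-PRO-3 indicator in 20 mM phosphate pH 7.0 containing 20 mM NaCl and 80 mM KCl. Each compound was added as 0.25 μL of a 1 mM DMSO stock, giving about 5 uM final, and fluorescence was read on an Infinite 200 PRO after 30 min (excitation 485 or 620 nm). Values are the blank-corrected indicator fluorescence (buffer plus indicator subtracted) divided by the signal of RNA plus indicator without compound, averaged over two independent experiments.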

Where [1] appears, read: indicator: TO-PRO-1 0.1 uM, RNA concentration: 0.1 uM.
Setting [2] is: indicator: TO-PRO-3 0.5 uM, RNA concentration: 0.5 uM.

As for `Cc1cc(C(C)(C)C)c(O)c(C(C)(C)C)c1`, the normalised indicator fluorescence came out at 1.26 under setting [1] and 1.23 under setting [2].

Consider `C[C@@H]1O[C@@H](O[C@H]2[C@H](Oc3cc(O)c4c(c3)O[C@H](c3ccc(O)cc3)CC4=O)O[C@H](CO)[C@@H](O)[C@@H]2O)[C@H](O)[C@H](O)[C@H]1O` [Naringin], for which the normalised indicator fluorescence was 1.14 under setting [1] and 1.13 under setting [2].

For the compound `COC1=C(OC)C(=O)C(CCCCCCCCCCO)=C(C)C1=O` [Idebenone], the normalised indicator fluorescence under setting [1] is 1.21 and the normalised indicator fluorescence under setting [2] was found to be 1.12.

With `O=C1O[C@H]([C@@H](O)CO)C(O)=C1O` [L(+)-Ascorbic acid], the normalised indicator fluorescence by setting is: under setting [1], 1.18; under setting [2], 1.24.

As to `COc1ccc(-c2coc3cc(O)ccc3c2=O)cc1O` [Calycosin], the normalised indicator fluorescence runs as follows: under setting [1], 1.4; under setting [2], 1.09.

In the case of `CN(NC(=O)CC(=O)NN(C)C(=S)c1ccccc1)C(=S)c1ccccc1` [Elesclomol], the normalised indicator fluorescence under setting [1] stood at 1.17 and the normalised indicator fluorescence under setting [2] came out at 1.25.

Take `Cn1cc(-c2ccc3c(c2)CCN3C(=O)Cc2cccc(C(F)(F)F)c2)c2c(N)ncnc21`: the normalised indicator fluorescence is, setting by setting: under setting [1], 1.35; under setting [2], 1.24.

`CCc1oc2ccccc2c1C(=O)c1cc(Br)c(O)c(Br)c1` [Benzbromarone]: the normalised indicator fluorescence runs as follows: under setting [1], 1.02; under setting [2], 1.4.

With `C[C@@H]1O[C@@H](Oc2c(-c3cc(O)c(O)c(O)c3)oc3cc(O)cc(O)c3c2=O)[C@H](O)[C@H](O)[C@H]1O` [Myricetrin], the normalised indicator fluorescence is, setting by setting: under setting [1], 0.999; under setting [2], 1.07.
